Inconclusive results are not listed. The source made the active and inactive calls. Calls follow the shape of the dose curve; as a rule, active = well fitted curve in the direction sought with a large enough effect; inconclusive = small, poorly fitted or top-dose-only effect, or another doubt; inactive = no such curve, though single readings can be large; an effect the other way counts as inactive or inconclusive.
Key:
[1] = biological target: Rap guanine nucleotide exchange factor 3 (Homo sapiens) (UniProt O95398); assay: Confirmatory qHTS for antagonist of cAMP-regulated guanine nucleotide exchange factor 3 (EPAC1) (AID 1645880); also: nearly all actives have a fitted effect of over 55% in size; also: potency is read from the fitted curve at half-maximal effect
How it was run: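 Released BODIPY-GDP fluoresces less than Rap1-bound BODIPY-GDP; the signal is followed at 480/540 nm at 5-min intervals over 30 min, after 5 min at room temperature. Reactions contain 100 nM EPAC1, 250 nM RAP1B-BODIPY-GDP and 50 uM GDP; results are normalized to ATA and DMSO.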

[2] = biological target: Rap guanine nucleotide exchange factor 3 (Homo sapiens) (UniProt O95398); assay: Confirmatory qHTS for agonist of cAMP-regulated guanine nucleotide exchange factor 3 (EPAC1) (AID 1645881);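 also: EPAC1 catalysed release of BODIPY-GDP from Rap1B seen as fluorescence loss; 100% = effect of cAMP agonist control; nearly all actives have a fitted effect of over 75% in size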
[3] = biological target: Rap guanine nucleotide exchange factor 4 (Homo sapiens) (UniProt Q8WZA2); assay: Confirmatory qHTS for agonist of cAMP-regulated guanine nucleotide exchange factor 4 (EPAC2) (AID 1645884);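 also: nucleotide exchange releases bodipy-GDP from Rap1 and this lowers its fluorescence; % is scaled to controls: 0 for no effect and ±100 for the full control effect; nearly all actives have a fitted effect of over 65% in size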
[4] = biological target: Rap guanine nucleotide exchange factor 4 (Homo sapiens) (UniProt Q8WZA2); assay: Confirmatory qHTS for antagonist of cAMP-regulated guanine nucleotide exchange factor 4 (EPAC2) (AID 1645885); also: nearly all actives have a fitted effect of over 25% in size; as to activity change, negative = inhibition: % is scaled to controls: 0 for no effect and ±100 for the full control effect
[5] = biological target: Rap guanine nucleotide exchange factor 3 (Homo sapiens) (UniProt O95398); assay: Counterscreen qHTS for antagonist of cAMP-regulated guanine nucleotide exchange factor 3 (EPAC1) (AID 1645888); also: % of control where 0% means no effect
How it was run: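 Rap1B-BODIPY-GDP 250 nM + GDP 50 uM; cpds 7-pt, final 9.74 nM–152 uM (activator mode) or from 7.32 nM upwards (inhibitor mode); RT; FI 480/540 nm at 5 and 30 min, then ± cAMP, reread.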

Sequence of Rap guanine nucleotide exchange factor 3 (Homo sapiens) (O95398 whole entry, looked up): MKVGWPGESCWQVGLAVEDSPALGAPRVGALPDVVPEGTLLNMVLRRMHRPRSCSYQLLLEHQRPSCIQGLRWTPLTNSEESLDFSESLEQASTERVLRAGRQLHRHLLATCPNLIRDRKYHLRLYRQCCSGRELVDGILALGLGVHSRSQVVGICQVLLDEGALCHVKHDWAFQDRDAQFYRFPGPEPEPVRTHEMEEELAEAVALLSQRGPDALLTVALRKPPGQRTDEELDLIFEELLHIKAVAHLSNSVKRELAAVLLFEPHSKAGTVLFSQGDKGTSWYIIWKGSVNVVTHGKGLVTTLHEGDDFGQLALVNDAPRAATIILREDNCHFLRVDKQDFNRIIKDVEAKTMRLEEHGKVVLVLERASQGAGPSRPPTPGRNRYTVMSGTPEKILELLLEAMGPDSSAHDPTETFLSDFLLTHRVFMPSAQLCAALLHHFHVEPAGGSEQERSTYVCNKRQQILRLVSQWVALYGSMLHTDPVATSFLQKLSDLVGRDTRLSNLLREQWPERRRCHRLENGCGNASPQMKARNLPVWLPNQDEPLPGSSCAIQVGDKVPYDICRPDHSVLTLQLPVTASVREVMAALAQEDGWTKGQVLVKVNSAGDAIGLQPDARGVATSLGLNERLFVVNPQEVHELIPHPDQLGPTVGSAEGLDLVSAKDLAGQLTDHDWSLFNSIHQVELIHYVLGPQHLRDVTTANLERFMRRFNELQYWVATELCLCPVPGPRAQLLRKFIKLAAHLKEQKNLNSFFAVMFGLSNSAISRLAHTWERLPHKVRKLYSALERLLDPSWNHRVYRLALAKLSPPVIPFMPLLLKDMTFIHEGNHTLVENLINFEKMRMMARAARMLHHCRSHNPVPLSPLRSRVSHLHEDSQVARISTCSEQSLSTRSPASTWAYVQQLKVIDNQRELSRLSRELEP
Sequence of Rap guanine nucleotide exchange factor 4 (Homo sapiens) (Q8WZA2 whole entry, looked up): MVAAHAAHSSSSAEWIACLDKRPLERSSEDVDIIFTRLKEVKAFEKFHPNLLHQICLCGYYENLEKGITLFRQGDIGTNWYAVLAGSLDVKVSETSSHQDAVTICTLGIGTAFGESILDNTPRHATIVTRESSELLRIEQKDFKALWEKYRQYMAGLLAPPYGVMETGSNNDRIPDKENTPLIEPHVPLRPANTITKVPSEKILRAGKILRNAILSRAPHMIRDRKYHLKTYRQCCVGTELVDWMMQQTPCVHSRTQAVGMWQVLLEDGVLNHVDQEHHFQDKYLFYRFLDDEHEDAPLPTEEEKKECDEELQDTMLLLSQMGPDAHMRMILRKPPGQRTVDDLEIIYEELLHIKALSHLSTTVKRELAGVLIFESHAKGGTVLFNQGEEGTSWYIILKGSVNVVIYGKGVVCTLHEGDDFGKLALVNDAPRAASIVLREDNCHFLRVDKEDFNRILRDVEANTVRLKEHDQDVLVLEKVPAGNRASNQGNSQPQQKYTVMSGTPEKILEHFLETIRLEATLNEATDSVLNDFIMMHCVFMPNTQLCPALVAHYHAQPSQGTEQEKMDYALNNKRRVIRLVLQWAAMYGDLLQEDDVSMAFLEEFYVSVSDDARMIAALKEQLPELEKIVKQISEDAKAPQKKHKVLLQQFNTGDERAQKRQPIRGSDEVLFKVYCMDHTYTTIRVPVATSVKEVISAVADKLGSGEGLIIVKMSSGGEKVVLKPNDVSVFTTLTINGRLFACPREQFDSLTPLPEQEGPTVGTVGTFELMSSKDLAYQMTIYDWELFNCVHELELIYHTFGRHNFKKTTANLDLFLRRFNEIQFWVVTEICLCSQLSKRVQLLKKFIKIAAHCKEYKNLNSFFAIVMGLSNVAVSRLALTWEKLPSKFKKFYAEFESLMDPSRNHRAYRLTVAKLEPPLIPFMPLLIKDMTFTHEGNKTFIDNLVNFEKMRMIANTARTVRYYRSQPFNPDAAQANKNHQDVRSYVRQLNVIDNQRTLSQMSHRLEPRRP

O=C(CN1CCOCC1)Nc1ccccc1Sc1ccc(Cl)cc1
inactive: Potency [1] | Potency [2] | Potency [3] | Potency [4] | Potency [5]

CCOc1ccc(CN2C(=O)c3ccccc3Sc3ccc(C(=O)NCc4ccc5c(c4)OCO5)cc32)cc1
inactive: Potency [1] | Potency [2] | Potency [3] | outcome [4] inactive [at 12.7 µM] | Potency [5]

Cc1ccc(-n2c(SCC(=O)N/N=C/c3ccccc3C(=O)O)nnc2-c2ccc(Cl)cc2)cc1
inactive: Potency [1] | Potency [2] | Potency [3] | Potency [4] | Potency [5]

Cc1cc(NS(=O)(=O)c2ccc(NC(=O)Cc3ccc(Cl)c(Cl)c3)cc2)no1
inactive: Potency [1] | Potency [2] | Potency [3] | Potency [4] | Potency [5]

COC(=O)c1cc2oc(C)cc2n1Cc1ccc(Br)cc1F
inactive: Potency [1] | Potency [2] | Potency [3] | Potency [4] | Potency [5]

CCOc1ccc(CCNC(=O)c2ccc3c(=O)[nH]c4c(C(=O)NC(C)C)sc(=S)n4c3c2)cc1
active: Potency [1] 21.3 µM
inactive: Potency [2] | Potency [3] | Potency [4] | Potency [5]

CCNC(=O)COc1ccc(/C=C2\COc3ccccc3C2=O)cc1OC
inactive: Potency [1] | Potency [2] | activation [3] 4.45% [at 17.1 µM, percent relative to cAMP agonist control] | Potency [4] | activity change, negative = inhibition [5] 0.373% [at 30.8 µM]

CCOC(=O)c1ccc(NC(=O)Cn2nc(C)c3nn(-c4ccc(Cl)cc4)c(C)c3c2=O)cc1
inactive: Potency [1] | Potency [2] | Potency [3] | Potency [4] | Potency [5]

CCOC(=O)C(Cc1ccc(NC(=O)/C(=C\c2ccccc2)NC(=O)c2ccccc2)cc1)N1C(=O)c2ccccc2C1=O (stereo not given)
inactive: Potency [1] | Potency [2] | Potency [3] | Potency [4] | Potency [5]

N#C/C(=C/c1ccc(O)c(O)c1)c1nc2ccccc2[nH]1
active: Potency [1] 6.01 µM
inactive: Potency [2] | Potency [3] | Potency [4] | Potency [5]

CCNC(=O)C1(C)CCN(C(=O)c2ccc(C(=O)OC)cc2)C1 (stereo not given)
inactive: Potency [1] | Potency [2] | Potency [3] | Potency [4] | Potency [5]

CCn1c2ccccc2c2cc(NC(=O)CSc3nnc(-c4cccc(C)c4)o3)ccc21
inactive: Potency [1] | Potency [2] | activation [3] 3.98% [at 17.1 µM, percent relative to cAMP agonist control] | Potency [4] | activity change, negative = inhibition [5] 9.03% [at 30.8 µM]

COc1ccc(S(=O)(=O)N2CCOC23CCN(S(=O)(=O)c2ccc(F)cc2C)CC3)cc1
inactive: Potency [1] | Potency [2] | Potency [3] | Potency [4] | Potency [5]

CCc1noc(C)c1C(=O)N1CCCSC1=Nc1ccccc1C(C)C
inactive: Potency [1] | Potency [2] | Potency [3] | Potency [4] | Potency [5]

CCc1cccc2sc(N3CCN(C(=O)C4CC4)CC3)nc12
inactive: Potency [1] | Potency [2] | Potency [3] | outcome [4] inactive [at 12.7 µM] | Potency [5]

COc1cc(C)ccc1S(=O)(=O)N1CCCCCC1
inactive: Potency [1] | Potency [2] | Potency [3] | Potency [4] | Potency [5]

Cc1cccc(N2CCN(c3ccc(C(=O)O)cc3NC(=O)c3ccccc3F)CC2C)c1 (stereo not given)
active: Potency [1] 84.9 µM
inactive: Potency [2] | Potency [3] | outcome [4] inactive [at 12.7 µM] | Potency [5]

Reference: PubChem BioAssay (NCATS)
